In the supplement of paper PMC10849652 one finds log2 fold change data, which are given here for 15 targets.

Test in all cases: log2 fold change, soluble protein after heating vs DMSO (PISA); higher = thermal stabilisation; K562 lysate, 10 uM; active = over 0.2 and 3.5 SD of the protein, either way, in both replicates (recomputed)
Compound in one assay: C#Cc1cccc(Nc2ncnc3cc(OCCOC)c(OCCOC)cc23)c1 [erlotinib]
An outline of the steps: (§1)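 Log-two fold change in thermal stability relative to solvent controls is reported from duplicates. For each sample, crude K562 extract from dounce-homogenised pellets in PBS pH 7.4 with 1 mM MgCl2, at 1 mg/mL protein, was treated with 10 μM compound for 30 min. Aliquots heated for 3 min across 48°C-58°C were pooled, brought to 0.5% NP-40 at 4°C and cleared at 21,000xg for 90 min. The supernatant was quantified by TMTpro 16plex LC-MS/MS with channel sums equalised.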

Compound in assay [1]: C/C(=N\NC(=O)C1=CC(=CC=C1)S(=O)(=O)N2CCOCC2)/C3=C(C=CC(=C3)Cl)O
The method in brief:
as §1

Compound in assay [2]: C1=CC(=CC=C1C2=NC3=C(N2)C=C(C=C3)C(=O)N)OC4=CC=C(C=C4)Cl
The method in brief:
as §1

Compound in assay [3]: C1=CC2=C(C=CC(=C2)/C=C\3/C(=O)NC(=NCC4=CC=CS4)S3)N=C1
An outline of the steps:
as §1

Compound in assay [4]: C1=CC2=NC=CN=C2C=C1/C=C/3\C(=O)NC(=O)S3
The method in brief: as §1

Compound in assay [5]: C1=CC=C(C=C1)C2=NC(=C(N2)C3=CC=NC=C3)C4=CC(=C(C=C4)Cl)O
The method in brief:
as §1

Compound in assay [6]: C1=CC=C2C(=C1)C3=NNC4=CC=CC(=C43)C2=O
An outline of the steps: as §1

Compound in assay [7]: C1CCN(C1)C(=O)NC2=CC=CC(=C2)NC3=NC=C(C(=N3)NCCC4=CN=CN4)Br
An outline of the steps:
as §1

Compound in assay [8]: C1CN(CCC1(CC2=CC=C(C=C2)Cl)N)C3=NC=NC4=C3C=CN4
The method in brief: as §1

Compound in another assay: C1COCCN1CCN2C3=CC=CC=C3N=C2NC(=O)C4=CC(=CC=C4)[N+](=O)[O-] [IRAK-1-4 Inhibitor I]
The method in brief: as §1

About 8,800 targets were measured; listed, in parts, are those with a hit and a random draw of the rest. About 0.5% of all pairs of compound and target were hits. Unmarked numbers belong to inactive results.

Sequence of UniProt A8TX70 (A8TX70 whole entry, looked up): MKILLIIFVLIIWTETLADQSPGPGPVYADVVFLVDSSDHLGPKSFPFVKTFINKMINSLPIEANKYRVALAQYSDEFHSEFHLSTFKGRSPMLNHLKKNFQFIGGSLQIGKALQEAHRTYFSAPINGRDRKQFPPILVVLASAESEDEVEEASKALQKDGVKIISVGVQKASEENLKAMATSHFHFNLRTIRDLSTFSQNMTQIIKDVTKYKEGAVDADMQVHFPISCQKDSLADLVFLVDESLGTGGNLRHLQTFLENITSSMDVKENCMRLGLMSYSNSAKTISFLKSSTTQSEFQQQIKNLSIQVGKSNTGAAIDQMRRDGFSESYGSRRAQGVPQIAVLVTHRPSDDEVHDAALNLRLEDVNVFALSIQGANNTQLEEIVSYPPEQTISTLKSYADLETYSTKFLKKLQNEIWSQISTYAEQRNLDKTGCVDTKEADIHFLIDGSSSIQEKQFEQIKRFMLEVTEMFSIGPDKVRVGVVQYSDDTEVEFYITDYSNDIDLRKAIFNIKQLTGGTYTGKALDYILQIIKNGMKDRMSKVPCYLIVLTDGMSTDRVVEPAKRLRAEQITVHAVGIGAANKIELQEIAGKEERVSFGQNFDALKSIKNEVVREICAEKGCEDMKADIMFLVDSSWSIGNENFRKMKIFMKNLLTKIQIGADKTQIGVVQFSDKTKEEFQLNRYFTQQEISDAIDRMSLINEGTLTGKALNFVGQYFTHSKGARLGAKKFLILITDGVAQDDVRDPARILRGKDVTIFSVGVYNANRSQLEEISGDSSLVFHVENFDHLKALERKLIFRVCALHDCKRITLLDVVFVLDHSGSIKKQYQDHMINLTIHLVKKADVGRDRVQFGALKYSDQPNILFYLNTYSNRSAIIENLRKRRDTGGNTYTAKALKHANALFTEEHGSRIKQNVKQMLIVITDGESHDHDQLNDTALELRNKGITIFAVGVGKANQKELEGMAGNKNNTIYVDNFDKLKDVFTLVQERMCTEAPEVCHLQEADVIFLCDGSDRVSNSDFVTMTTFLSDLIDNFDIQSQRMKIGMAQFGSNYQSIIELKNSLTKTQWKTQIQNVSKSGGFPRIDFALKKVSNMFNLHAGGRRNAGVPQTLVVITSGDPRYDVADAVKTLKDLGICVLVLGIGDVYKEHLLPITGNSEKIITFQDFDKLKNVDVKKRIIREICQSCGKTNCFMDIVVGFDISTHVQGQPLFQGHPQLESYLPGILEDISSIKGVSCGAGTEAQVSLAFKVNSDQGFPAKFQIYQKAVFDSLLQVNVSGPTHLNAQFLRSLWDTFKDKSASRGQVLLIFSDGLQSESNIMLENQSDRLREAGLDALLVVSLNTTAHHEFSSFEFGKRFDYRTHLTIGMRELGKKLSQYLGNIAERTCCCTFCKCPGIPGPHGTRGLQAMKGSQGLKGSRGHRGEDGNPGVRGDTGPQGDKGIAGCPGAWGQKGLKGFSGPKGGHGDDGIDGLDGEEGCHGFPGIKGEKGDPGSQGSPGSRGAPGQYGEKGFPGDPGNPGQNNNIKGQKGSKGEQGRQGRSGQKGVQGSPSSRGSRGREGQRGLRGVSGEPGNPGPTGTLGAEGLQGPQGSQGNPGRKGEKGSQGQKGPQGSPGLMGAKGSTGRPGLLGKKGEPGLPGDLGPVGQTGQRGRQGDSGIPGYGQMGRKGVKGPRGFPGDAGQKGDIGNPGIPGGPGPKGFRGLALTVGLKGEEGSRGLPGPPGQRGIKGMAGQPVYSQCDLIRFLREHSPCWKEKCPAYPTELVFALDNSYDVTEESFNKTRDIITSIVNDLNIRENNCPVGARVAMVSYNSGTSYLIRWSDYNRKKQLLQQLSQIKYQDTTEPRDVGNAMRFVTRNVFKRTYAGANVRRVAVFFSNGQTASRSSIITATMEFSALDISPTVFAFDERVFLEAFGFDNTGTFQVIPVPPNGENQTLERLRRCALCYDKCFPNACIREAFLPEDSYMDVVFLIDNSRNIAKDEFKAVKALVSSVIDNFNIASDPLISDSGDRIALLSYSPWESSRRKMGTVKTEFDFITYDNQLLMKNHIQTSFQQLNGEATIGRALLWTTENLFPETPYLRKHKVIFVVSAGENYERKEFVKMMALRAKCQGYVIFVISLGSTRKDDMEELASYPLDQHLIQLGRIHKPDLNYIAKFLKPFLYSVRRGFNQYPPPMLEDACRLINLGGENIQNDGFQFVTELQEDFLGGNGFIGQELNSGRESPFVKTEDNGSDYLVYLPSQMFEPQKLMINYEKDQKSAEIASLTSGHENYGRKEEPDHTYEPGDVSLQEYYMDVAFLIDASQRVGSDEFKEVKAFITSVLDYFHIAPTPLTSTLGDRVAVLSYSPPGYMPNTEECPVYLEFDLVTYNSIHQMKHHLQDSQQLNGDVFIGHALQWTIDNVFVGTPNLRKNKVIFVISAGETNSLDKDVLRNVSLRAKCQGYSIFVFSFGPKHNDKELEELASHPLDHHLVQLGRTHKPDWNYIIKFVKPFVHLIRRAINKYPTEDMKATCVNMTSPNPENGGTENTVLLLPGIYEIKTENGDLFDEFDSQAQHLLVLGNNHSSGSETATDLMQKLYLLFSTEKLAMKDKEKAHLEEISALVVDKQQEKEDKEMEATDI
Sequence of UniProt Q9UHI6 (Q9UHI6 whole entry, looked up): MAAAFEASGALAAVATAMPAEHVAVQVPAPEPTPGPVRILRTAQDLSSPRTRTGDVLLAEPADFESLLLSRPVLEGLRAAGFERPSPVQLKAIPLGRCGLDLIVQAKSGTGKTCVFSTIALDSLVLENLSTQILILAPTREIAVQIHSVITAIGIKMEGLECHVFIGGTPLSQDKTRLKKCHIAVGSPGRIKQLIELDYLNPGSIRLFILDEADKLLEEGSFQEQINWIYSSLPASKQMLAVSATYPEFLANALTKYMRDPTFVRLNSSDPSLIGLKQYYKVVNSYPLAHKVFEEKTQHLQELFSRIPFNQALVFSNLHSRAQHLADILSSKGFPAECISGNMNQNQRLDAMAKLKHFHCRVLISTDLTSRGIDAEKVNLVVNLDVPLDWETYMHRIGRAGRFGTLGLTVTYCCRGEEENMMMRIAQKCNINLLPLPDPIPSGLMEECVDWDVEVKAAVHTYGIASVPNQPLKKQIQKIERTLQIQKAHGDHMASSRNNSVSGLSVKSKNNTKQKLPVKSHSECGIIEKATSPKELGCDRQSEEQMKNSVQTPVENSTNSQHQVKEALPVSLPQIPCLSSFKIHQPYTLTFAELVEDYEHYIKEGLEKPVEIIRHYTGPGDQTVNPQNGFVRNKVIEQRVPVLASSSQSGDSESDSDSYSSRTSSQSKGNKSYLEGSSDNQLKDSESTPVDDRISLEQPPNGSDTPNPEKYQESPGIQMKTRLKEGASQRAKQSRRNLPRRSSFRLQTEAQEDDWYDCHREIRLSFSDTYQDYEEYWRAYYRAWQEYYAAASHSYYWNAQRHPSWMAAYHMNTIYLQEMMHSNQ
Sequence of UniProt Q8WWK9 (Q8WWK9 whole entry, looked up): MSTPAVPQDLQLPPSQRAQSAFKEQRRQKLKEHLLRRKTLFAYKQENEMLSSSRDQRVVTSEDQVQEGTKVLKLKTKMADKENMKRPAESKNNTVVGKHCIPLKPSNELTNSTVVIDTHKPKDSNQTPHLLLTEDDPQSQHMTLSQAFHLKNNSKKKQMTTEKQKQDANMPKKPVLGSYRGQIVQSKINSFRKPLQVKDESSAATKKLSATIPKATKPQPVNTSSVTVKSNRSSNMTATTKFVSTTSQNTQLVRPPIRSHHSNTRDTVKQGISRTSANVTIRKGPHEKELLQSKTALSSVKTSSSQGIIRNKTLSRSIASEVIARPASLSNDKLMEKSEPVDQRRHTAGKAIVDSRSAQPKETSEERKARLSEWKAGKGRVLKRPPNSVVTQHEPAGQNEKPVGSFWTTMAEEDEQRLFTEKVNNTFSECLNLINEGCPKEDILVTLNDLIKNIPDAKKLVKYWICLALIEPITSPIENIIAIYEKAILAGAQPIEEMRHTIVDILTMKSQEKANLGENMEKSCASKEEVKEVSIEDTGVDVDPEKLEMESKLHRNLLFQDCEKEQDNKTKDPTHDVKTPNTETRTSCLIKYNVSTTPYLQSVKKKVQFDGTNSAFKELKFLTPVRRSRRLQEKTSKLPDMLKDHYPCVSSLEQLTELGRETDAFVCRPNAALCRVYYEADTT
Sequence of UniProt Q8WUH1 (Q8WUH1 whole entry, looked up): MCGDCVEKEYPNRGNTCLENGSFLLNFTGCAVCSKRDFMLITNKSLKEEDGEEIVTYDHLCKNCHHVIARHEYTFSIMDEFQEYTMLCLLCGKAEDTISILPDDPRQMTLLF
Sequence of UniProt Q96MX0 (Q96MX0 whole entry, looked up): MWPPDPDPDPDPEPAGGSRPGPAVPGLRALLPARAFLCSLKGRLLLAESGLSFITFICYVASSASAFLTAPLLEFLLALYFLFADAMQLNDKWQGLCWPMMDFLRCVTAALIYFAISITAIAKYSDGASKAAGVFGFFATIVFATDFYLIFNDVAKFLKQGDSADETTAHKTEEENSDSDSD
Sequence of UniProt P21964 (P21964 whole entry, looked up): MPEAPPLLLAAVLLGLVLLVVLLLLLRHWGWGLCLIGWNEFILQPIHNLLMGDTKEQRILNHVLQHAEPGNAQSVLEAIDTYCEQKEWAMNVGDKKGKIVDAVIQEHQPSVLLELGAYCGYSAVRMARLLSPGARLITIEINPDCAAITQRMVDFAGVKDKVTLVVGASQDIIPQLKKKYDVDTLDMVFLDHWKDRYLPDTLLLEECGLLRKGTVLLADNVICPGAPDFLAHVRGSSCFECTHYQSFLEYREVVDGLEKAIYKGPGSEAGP
Sequence of UniProt Q96DG6 (Q96DG6 whole entry, looked up): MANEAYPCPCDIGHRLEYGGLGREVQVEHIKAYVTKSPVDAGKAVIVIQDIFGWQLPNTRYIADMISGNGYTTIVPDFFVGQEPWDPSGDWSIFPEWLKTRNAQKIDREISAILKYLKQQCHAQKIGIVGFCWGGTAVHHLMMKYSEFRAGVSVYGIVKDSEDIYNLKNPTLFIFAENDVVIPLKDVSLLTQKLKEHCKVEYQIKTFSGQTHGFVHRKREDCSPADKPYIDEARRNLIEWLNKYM

CKAP2 (UniProt Q8WWK9): the log2 fold change was 0 with erlotinib; -0.158 in assay [1]; -0.062 in assay [2]; -0.148 in assay [3]; -0.015 in assay [4]; 0.006 in assay [5]. In addition, the log2 fold change in assay [6] is -0.611 (active); in assay [7], -0.007; in assay [8], 0.046; in the assay with IRAK-1-4 Inhibitor I, 0.014.
Take DNAJC5 (UniProt Q9H3Z4): the log2 fold change is -0.003 in the assay with erlotinib; 0.037 in assay [1]; -0.018 in [2]; -0.021 in assay [3]; 0.053 in assay [4]; 0.033 in assay [5]. Also, the log2 fold change was 0 in [6], 0.049 in [7], -0.005 in assay [8] and -0.012 in the assay with IRAK-1-4 Inhibitor I.
In the case of CHURC1 isoform 2 (UniProt Q8WUH1), the log2 fold change with erlotinib is 0.05; in assay [1], -0.13; in assay [2] it was -0.021; in [3], -0.003; in assay [4] it was 0.015; in [5], 0.079. The log2 fold change is 0.002 in assay [6], -0.017 in assay [7], 0.058 in assay [8] and -0.002 with IRAK-1-4 Inhibitor I.
With CMTM3 (UniProt Q96MX0), the log2 fold change is 0.002 with erlotinib; -0.112 in [1]; 0.053 in assay [2]; -0.084 in assay [3]; -0.009 in assay [4]; -0.011 in [5]. In addition, the log2 fold change in [6] is -0.019; in [7], -0.083; in [8], -0.089; in the assay with IRAK-1-4 Inhibitor I, -0.012.
As to CSNK1A1 (UniProt P48729), the log2 fold change with erlotinib was -0.027; in [1], -0.106; in assay [2] it was 0.093; in assay [3], 0.028; in assay [4], 0.013; in [5], 0.217. The log2 fold change in assay [6] is 0.406 (active); in assay [7], -0.082; in assay [8] it was -0.032; with IRAK-1-4 Inhibitor I it was -0.038.
Turning to COMT (UniProt P21964), the log2 fold change in the assay with erlotinib was 0.031; in [1], -0.03; in assay [2] it was -0.01; in assay [3], 0.011; in [4], -0.029; in assay [5], 0.001. In addition, the log2 fold change in [6] is 0.043; in [7], -0.024; in assay [8], -0.033; with IRAK-1-4 Inhibitor I it was 0.019.
For CLCN3 (UniProt P51790), the log2 fold change with erlotinib is -0.047; in assay [1] it was 0.043; in assay [2] it was -0.067; in [3], 0.06; in assay [4] it was 0.016; in [5], -0.02. Besides, the log2 fold change in assay [6] is 0.084; in assay [7], -0.043; in assay [8] it was -0.117; with IRAK-1-4 Inhibitor I it was 0.083.
Regarding CLUH, A0A494C0R8, the log2 fold change with erlotinib was 0.077; in assay [1], -0.023; in assay [2] it was -0.041; in assay [3], 0.02; in assay [4], 0.225; in assay [5], 0. In addition, the log2 fold change in assay [6] is -0.114; in assay [7], 0.05; in assay [8], -0.063; with IRAK-1-4 Inhibitor I, 0.008.
Regarding CMBL (UniProt Q96DG6), the log2 fold change is 0.026 with erlotinib; 0.047 in assay [1]; -0.03 in [2]; -0.031 in assay [3]; 0.01 in assay [4]; -0.002 in assay [5]. Also, the log2 fold change is 0.045 in assay [6], 0.006 in assay [7], -0.002 in [8] and 0.025 with IRAK-1-4 Inhibitor I.
For the target DDX20 (UniProt Q9UHI6), the log2 fold change is 0.021 with erlotinib; 0.048 in [1]; -0.054 in assay [2]; -0.029 in [3]; -0.005 in assay [4]; 0.007 in assay [5]. The log2 fold change in assay [6] was 0.022; in assay [7], 0.032; in assay [8] it was 0.042; with IRAK-1-4 Inhibitor I, -0.015.
Regarding CNOT6L (UniProt Q96LI5), the log2 fold change was -0.011 with erlotinib; 0 in [1]; 0.007 in assay [2]; -0.02 in [3]; 0.007 in assay [4]; -0.04 in [5]. The log2 fold change in [6] was -0.042; in assay [7] it was -0.018; in assay [8] it was -0.012; in the assay with IRAK-1-4 Inhibitor I, 0.002.
Consider COL6A5 (UniProt A8TX70), for which the log2 fold change is 0.064 with erlotinib; 0.161 in assay [1]; 0.02 in [2]; -0.062 in [3]; -0.167 in [4]; 0.027 in assay [5]. For the same target, the log2 fold change in assay [6] is 0.014; in assay [7], 0.014; in [8], -0.052; with IRAK-1-4 Inhibitor I, 0.046.
On to DHRS3 (UniProt O75911), for which the log2 fold change with erlotinib is 0.056; in [1], 0.08; in assay [2], 0.047; in [3], -0.008; in assay [4] it was -0.044; in assay [5] it was 0.03. For the same target, the log2 fold change in assay [6] is -0.028; in assay [7], -0.007; in assay [8], 0.016; with IRAK-1-4 Inhibitor I, 0.046.
COTL1 (UniProt Q14019): the log2 fold change with erlotinib was -0.012; in assay [1] it was 0.04; in assay [2], 0.013; in assay [3] it was -0.006; in [4] it was -0.02; in assay [5] it was 0. Moreover, the log2 fold change in assay [6] was 0.004; in [7] it was 0.022; in assay [8], 0.008; with IRAK-1-4 Inhibitor I it was -0.03.
In the case of CYP24A1 (UniProt Q07973), the log2 fold change with erlotinib is 0.015; in assay [1], 0.058; in [2], 0.148; in assay [3] it was -0.09; in assay [4] it was -0.083; in assay [5], -0.008. For the same target, the log2 fold change was -0.135 in assay [6], -0.05 in [7], -0.011 in [8] and 0.07 in the assay with IRAK-1-4 Inhibitor I.
